# Molecular target: EFCAB6
# Test: pooled miR-30 sensor sort-seq; sequence = guide strand
# Settings: shRNA
row,Sequence,sensor-assay potency score (higher = more potent)
1,TAAATGTTCACTTAACAGCTGA,-0.275
2,TTGAATATACTCTACACGGTGA,0.203
3,TTTCATAACAGTCTTAATGTTT,-0.893
4,TAGTTTGTAACAGAAATCCTTA,-0.465
5,TTGACTGGCATCTCGTTCCAGA,-0.455
6,TTAGACAAGTCTGACCATCTGT,0.537
7,TTCACTTAACAGCTGATCCTTT,0.362

# Molecular target: EFCAB7
# Test: as above
# Settings: shRNA
row,Sequence,sensor-assay potency score (higher = more potent)
1,TTCATCTCTATATACAAGTTGG,-0.725
2,TTTGTATCAAAATTCTCTCTGC,0.129
3,TACAATAATATATCCATTCTTG,-0.277
4,TTCGGTAAAACACACAAGCTGT,-0.242
5,TATATTTTCATAGCCATCCATT,-0.796
6,TTGTTTTCAATAACTGACGTTA,-0.29
7,TTCTCGATCATTAGCTTCCATT,-1.27
8,TAGTCTTGAGACATTGCTCGTT,0.405
9,TTTACTGTCAACCTCTAGTTTT,-1.12
10,TTCTCTATTTCGTAGTTCGGTA,-1.01
11,TAATTTACAAAACTTGATGTAG,-0.142
12,TTGATCTTTAGAAATAATGTTT,-0.858

# Molecular target: EFNB2
# Test: as above
# Settings: shRNA
row,Sequence,sensor-assay potency score (higher = more potent)
1,TATAGTACCAGTCCTTGTCCAG,-0.415
2,TTGTTGTCGAACTTCTTCCATT,-1.15
3,TAATAGTGCATCTGTCTGCTTG,0.293
4,TTTTCTTCCTGCACATCGCTAT,0.000564
5,TTGCACACCTTAACTAGCCCGA,-0.379
6,ATAGGCTCTAAAACTATCGATT,-0.56
7,TATAATGTAATAATCTTTGTTC,0.426
8,TTGTCGAACTTCTTCCATTTGT,-0.423
9,TATCTGTGGGTATAGTACCAGT,-1.11
10,AATTCTTGAAACTTGATGGTGA,0.644
11,TTTATACAAAACATCTTGCTTA,0.624
12,TTGCTCTATGTACACAATCTGG,-1.18
13,TAGAGGATCATAATTTCTGTGA,-0.365
14,TTAATAGTGCATCTGTCTGCTT,-0.0531
15,TAAAAAACCAACATTGCTCTAT,0.0453
16,TTAGACTTTATAAAAAACCAAC,-1.36
17,TAGTGCATCTGTCTGCTTGGTC,0.00867
18,TTAGCATAGAACCAAAACGTAG,-1.59
19,TTCTGCACAGTCTTCCAGCTTC,-0.41
20,TTTATCAACCATATAAACTTTA,-0.264
21,TATAATATTCATACTGGCCAAC,-1.28

# Reference: the OligoGym collection
